CBX7 AlphaScr: blocks human CBX7 binding to H3K27me3 peptide; O95931; AlphaScreen His6-CBX7 / biotin-H3K27me3 peptide binding; hits give low values; normalised signal (fraction of DMSO) (no concentration beside the values); actives 1.1% (n = 66,000); AID 1224903; in the data active = normalised signal below about 0.5
Target sequence (O95931 whole entry, looked up): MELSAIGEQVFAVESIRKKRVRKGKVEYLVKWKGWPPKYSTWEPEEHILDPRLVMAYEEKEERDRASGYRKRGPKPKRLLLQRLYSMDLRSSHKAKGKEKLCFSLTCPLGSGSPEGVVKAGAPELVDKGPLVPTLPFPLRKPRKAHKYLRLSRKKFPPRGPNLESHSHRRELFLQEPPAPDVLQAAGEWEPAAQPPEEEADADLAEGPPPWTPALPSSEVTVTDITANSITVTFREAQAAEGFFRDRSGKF
* hit, by the source's call; ! = a repeat was not active. This excerpt belongs to a sample that is enriched for hits.

COc1ccc(OC)c(NC(=O)c2c(NCc3cccs3)sc3c2CCCC3)c1 was read as CBX7 AlphaScr 0.59.
`CC1=Nc2cc(C(=O)NC(C)C)ccc2Sc2ccccc21` gave CBX7 AlphaScr 0.92.
Screening Cc1cccc(NC(=O)C2CCN(S(=O)(=O)c3cnc[nH]3)CC2)c1C returned CBX7 AlphaScr 1.
Screening CCOc1ccccc1CN(CCc1ccc2c(c1)OCO2)Cc1ccccn1 returned CBX7 AlphaScr 0.069*.
Screening O=C1CC(c2nc3ccccc3n2Cc2ccc(F)cc2)CN1c1ccccc1F (centres undefined) returned CBX7 AlphaScr 1.3.
For COc1ccc(CCNc2oc(COc3ccc(C)cc3)nc2C#N)cc1OC the results were CBX7 AlphaScr 0.48*.
For Cc1ccc(-c2nnc(Nc3ccc(Br)cc3)c3ccccc23)cc1S(=O)(=O)NCCO the results were CBX7 AlphaScr 1.1.
`CCc1ccc(NC(=O)N(CCN(C)C)C2CCN(C(C)C)CC2)cc1` gave CBX7 AlphaScr 1.2.
Screening COc1ccc(NC(=O)C(Cc2ccccc2)NS(=O)(=O)c2cccc3cccnc23)cc1 (centres undefined) returned CBX7 AlphaScr 1.
Screening CCCCOCC(O)CN1CCN(C(C)=O)CC1 (centres undefined) returned CBX7 AlphaScr 1.1.
O=C(NCCCc1ccccc1)c1ccc2c(c1)N(Cc1ccc(F)cc1)CCS2 was read as CBX7 AlphaScr 0.86.
COc1ccc(NC(=O)c2c(NCc3cccs3)sc3c2CCCCC3)cc1 was read as CBX7 AlphaScr 0.74.
`COc1ccc(C2(CNC(=O)c3ccc(OC)c(OC)c3)CCOCC2)cc1` gave CBX7 AlphaScr 1.2.
COc1ccc(OC)c(NC2c3ccccc3C(=O)N2c2ccc(Cl)cc2)c1 (centres undefined) was read as CBX7 AlphaScr 0.64.
`O=C(CN1CCN(c2ccccc2)CC1)Nc1c2c(nc3c1CCC3)CCCC2` gave CBX7 AlphaScr 0.98.
COc1ccc(NC(=O)C(=O)NCCc2ccccc2)cc1OC was read as CBX7 AlphaScr 1.1.
CCOC(=O)c1cnc2c(OC)cccc2c1Nc1ccc(CC)cc1 was read as CBX7 AlphaScr 1.
Screening COc1ccc(-n2cnc3cc(NCc4ccc(OC)c(OC)c4)ccc32)cc1 returned CBX7 AlphaScr 0.96.
For Cc1ccc2c(c1)N(CCCC(=O)NCc1ccccc1)C(=O)CO2 the results were CBX7 AlphaScr 0.99.
Screening O=C(Nc1ccc(Cc2ccncc2)cc1)Nc1ccc(Cl)c(Cl)c1 returned CBX7 AlphaScr 1.
For Cc1ccc(S(=O)(=O)c2nc(-c3ccccc3C)oc2N2CCCCCC2)cc1 the results were CBX7 AlphaScr 0.9.
For COc1ccc(-c2nc(CN3CCC(C(=O)NCC(OC)OC)CC3)c(C)o2)cc1OC the results were CBX7 AlphaScr 1.1.
`COc1ccc(NCC(O)Cn2c(C)c(C)c3ccccc32)c(OC)c1` (centres undefined) gave CBX7 AlphaScr 0.55.
`COc1cc(-c2nc(-c3cccs3)c(-c3cccs3)[nH]2)ccc1O` gave CBX7 AlphaScr 0.44*.
Cc1ccccc1OCc1nc(C#N)c(NCc2ccc3c(c2)OCO3)o1 was read as CBX7 AlphaScr 0.91.
For O=C(O)c1cccc(Nc2nc(-c3ccccn3)cs2)c1 the results were CBX7 AlphaScr 0.15*.
For CCc1cccc(NC2c3ccccc3C(=O)N2c2ccccc2C)c1 (centres undefined) the results were CBX7 AlphaScr 1.1.
COC(=O)c1c[nH]n2c(NC3CCCC3)c(-c3ccc(F)cc3)nc12 was read as CBX7 AlphaScr 0.28*.
For Cc1ccccc1Nc1c(-c2ccccn2)nc2cnccn12 the results were CBX7 AlphaScr 0.8.
O=C(Nc1ccc(Cc2ccncc2)cc1)c1ncn[nH]1 was read as CBX7 AlphaScr 0.058*.
Screening COc1ccccc1CNC(=O)CCC(=O)Nc1ccc2nc(N3CCOCC3)cc(C)c2c1 returned CBX7 AlphaScr 1.
Cc1ccc2nc(-c3ccccc3)c(Nc3ccc4c(c3)OCCO4)n2c1 was read as CBX7 AlphaScr 1.1.
For c1ccc(-c2nnc(-c3ccccn3)nc2-c2ccccc2)cc1 the results were CBX7 AlphaScr 0.05*.
For COC(=O)c1c[nH]n2c(NC3CCCCCC3)c(-c3ccc(OC)cc3)nc12 the results were CBX7 AlphaScr 0.34*.
For COc1ccc(CNC(=O)c2cc(C)no2)cc1 the results were CBX7 AlphaScr 1.2.
`COC(=O)c1c[nH]n2c(NC3CCCCC3)c(-c3ccc(Cl)cc3)nc12` gave CBX7 AlphaScr 0.71.
Screening COc1ccc(S(=O)(=O)Nc2ccccc2Cl)c2cccnc12 returned CBX7 AlphaScr 1.1.
For CC(C)CN(CC(C)C)S(=O)(=O)c1ccc(C(=O)Nc2nnc(-c3cccs3)o2)cc1 the results were CBX7 AlphaScr 0.96.
Screening COc1ccc(NC(=O)CSc2nccn2-c2ccc(Cl)cc2)c(OC)c1 returned CBX7 AlphaScr 0.49*.
O=C(Cn1c2c(c(-c3ccccc3)cc1=O)CCCC2)NCc1ccc(F)cc1 was read as CBX7 AlphaScr 0.98.
Screening COc1ccc(Nc2nc(-c3ccccc3F)nc3ccccc23)c(OC)c1 returned CBX7 AlphaScr 1.4.
CCOc1ccccc1NC(=O)CSc1nccn1-c1cc(C)cc(C)c1 was read as CBX7 AlphaScr 0.63.
Screening COC(=O)c1c[nH]n2c(NC3CCCCCC3)c(-c3ccc(Cl)cc3)nc12 returned CBX7 AlphaScr 0.57.
Screening COCC(=O)NCc1nc2ccccc2n1Cc1ccccc1C returned CBX7 AlphaScr 0.86.
For CC(C)(C)c1ccc(-c2nnc3sc(-c4ccccn4)nn23)cc1 the results were CBX7 AlphaScr 0.11*.
CCCN(C(=O)c1cc2c(s1)-c1ccccc1OC2)c1ccc(OCC)cc1 was read as CBX7 AlphaScr 0.88.
CNS(=O)(=O)c1cc(-c2nnc(Nc3ccc(F)cc3)c3ccccc23)ccc1C was read as CBX7 AlphaScr 0.9.
For CCCN1CCCc2cc(CN(C(=O)Nc3ccc(Cl)c(Cl)c3)C(C)CC)ccc21 (centres undefined) the results were CBX7 AlphaScr 0.59.
Screening CCOC(=O)c1cnc2c(OC)cccc2c1N1CCN(c2ccccc2F)CC1 returned CBX7 AlphaScr 0.43*.
Screening CCOC(=O)N1CCC(NC(=O)C2CCN(Cc3nc(-c4cccc(Cl)c4)oc3C)CC2)CC1 returned CBX7 AlphaScr 1.3.
`O=C(Nc1ccc2c(c1)OCO2)[C@H](Cc1ccccc1)N1Cc2ccccc2C1=O` gave CBX7 AlphaScr 0.42*.
`Cc1ccccc1-c1nc(CS(=O)(=O)CC(=O)N2CCC(Cc3ccccc3)CC2)c(C)o1` gave CBX7 AlphaScr 0.49*.
c1ccc(-c2nnc3ccc(N4CCCC4)nn23)cc1 was read as CBX7 AlphaScr 0.94.
Screening Cc1oc(-c2ccc(Cl)cc2)nc1CN1CCC(C(=O)NCc2ccccn2)CC1 returned CBX7 AlphaScr 1.
For Oc1c(C(Nc2ccccn2)c2ccccc2)ccc2cccnc12 (centres undefined) the results were CBX7 AlphaScr 0.01*.
Screening O=C(Nc1nc(-c2ccccn2)cs1)c1ccc(N2C(=O)CCC2=O)cc1 returned CBX7 AlphaScr 0.071*.

Screens from PubChem BioAssay.
